Screens (PubChem)
DT40 TDP1 no CPT – qHTS for Inhibitors of human tyrosyl-DNA phosphodiesterase 1 (TDP1): qHTS in cells in absence of CPT; DT40 Tdp1-/- hTDP1 cells, no CPT, ATP luminescence, 48 h; AID 686978, 2013; Potency, µM (series often up to 46.2 µM), for the others: at the highest dose activity change, negative = growth inhibition, usual class: inhibitors; actives 15% (n = 420,000); note: nearly all actives have a fitted effect of over 55% in size
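DT40 Tdp1-/-;hTDP1 cells, no CPT (DMSO vehicle only), 400 cells/well; compounds pin-transferred; ≥48 hr, 37 °C; CellTiter-Glo 30 min RT dark, luminescence read.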
TDP1 cell CPT – growth inhibition of DT40 Tdp1-/-;hTDP1 cells with camptothecin (screen for TDP1 inhibitors). AID 686979. chicken DT40 Tdp1-/-;hTDP1 cells + 20 nM CPT, ATP luminescence, 48 h. Potency, µM (highest dose often 46.2 µM), for inactives: at the highest dose activity change, negative = growth inhibition, most hits filed as inhibitors. actives 12% (n = 420,000); note: nearly all actives have a fitted effect of over 55% in size
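Chicken DT40 Tdp1-/- cells complemented with human TDP1, 400 cells/well, exposed to compounds plus 20 nM camptothecin for at least 48 h at 37 C; viability read as ATP content by CellTiter-Glo luminescence.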
12-LOX inh – inhibitors of human 12S-lipoxygenase ALOX12 | P18054 | purified 12hLO, xylenol orange hydroperoxide absorbance | Potency, µM (doses to about 108 µM), for the others: top-dose activity change, negative = inhibition, usual class: inhibitors | actives 1.1% (n = 580,000)
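Hydroperoxide product was detected by ferrous iron/xylenol orange as the 573 to 405 nm absorbance ratio. Arachidonic acid at 40 uM (final) was turned over for 30 min at room temperature by 150 nM human 12hLO, pH 7.0 Hepes buffer, after 15 min compound preincubation.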
VP16 counter – Gal4-VP16 reporter inhibition counter-screen. actives 3.5% (n = 310,000). Potency, µM (top dose mostly 53.6 µM), inactives show at the top dose activity, negative = inhibition, actives largely listed as inhibitors. Drosophila S2 Gal4-VP16 UAS-luciferase, luminescence, 20 h;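 note: Gal4-VP16 expression switched on by copper sulfate through the metallothionein promoter; nearly all actives have a fitted effect of over 50% in size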
ELG1 DNA repair – inhibitors of ELG1-dependent DNA repair in HEK293T cells; HEK293T ELG1-luciferase reporter, luminescence, 16 h; DNA damage induced by 5-fluorouridine; Potency, µM (titrated, usually from 46.1 µM), inactives show at the highest dose activity change, negative = inhibition, most hits filed as inhibitors; actives 2.3% (n = 330,000); AID 504467; note: nearly all actives have a fitted effect of over 55% in size
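5-Fluorouridine DNA damage + compound/DMSO, 2,000 cells/well, 16 h, 37 °C/5% CO2. ONE-Glo, 30 min RT, luminescence. Readout = decrease in reporter signal.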
RORgamma inh – ROR gamma (mouse) transcription inhibition; P51450; Drosophila S2 Gal4-RORgamma UAS-luciferase reporter, 20 h; Potency, µM (highest dose often 53.6 µM), without a hit: top-dose activity change, negative = inhibition, usual class: inhibitors; actives 5.4% (n = 310,000); note: nearly all actives have a fitted effect of over 60% in size
Target sequence (P51450 whole entry, looked up, the tested form may be a part): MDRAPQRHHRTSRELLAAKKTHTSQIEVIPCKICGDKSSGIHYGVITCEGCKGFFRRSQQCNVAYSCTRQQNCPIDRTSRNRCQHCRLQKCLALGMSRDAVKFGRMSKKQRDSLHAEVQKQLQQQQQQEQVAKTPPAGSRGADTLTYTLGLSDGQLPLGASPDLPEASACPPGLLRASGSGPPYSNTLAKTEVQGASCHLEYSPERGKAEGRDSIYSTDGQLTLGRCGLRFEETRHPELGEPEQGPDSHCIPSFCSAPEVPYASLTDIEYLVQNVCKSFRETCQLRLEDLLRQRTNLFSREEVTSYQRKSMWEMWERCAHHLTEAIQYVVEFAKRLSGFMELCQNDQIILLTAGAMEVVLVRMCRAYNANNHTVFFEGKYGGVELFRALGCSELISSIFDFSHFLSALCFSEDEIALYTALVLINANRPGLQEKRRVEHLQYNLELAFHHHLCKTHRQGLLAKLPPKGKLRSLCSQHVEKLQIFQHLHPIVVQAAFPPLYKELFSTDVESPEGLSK
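A Gal4/UAS one-hybrid system in insect cells: metallothionein-promoter Gal4–ROR gamma fusion plus Photinus luciferase reporter. Copper sulfate 700 uM final, 20 hr ambient incubation, luminescent detection after 10 min with reagent.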
Starred values were filed as active, the others as inactive; i = inactive; ? = inconclusive; . = no result shown; [ ] = remark or other dose. Most compounds without a hit are left out; they make up all but 15% or so of the library. Calls come from the whole dose curve; as a rule, active = well fitted curve in the direction sought with a large enough effect; inconclusive = small, poorly fitted or top-dose-only effect, or another doubt; inactive = no such curve, though single readings can be large; an effect the other way counts as inactive or inconclusive. % is set by controls: 0 for no effect and ±100 for the full control effect; potency is the fitted concentration of half-maximal effect.

SMILES | DT40 TDP1 no CPT | TDP1 cell CPT | 12-LOX inh | VP16 counter | ELG1 DNA repair | RORgamma inh
CN(c1ccc(Cl)cc1)c1cc(=O)n(C)c2ccccc12 | ? | 12.6µM* | ? | 0.1% | ? | -0.9%
C=C(C)CNC(=S)NNC(=O)CCn1c2cc(Cl)ccc2c2ccc(Cl)cc21 | ? | -31.0% | ? | 8.91µM* | -5.1% | 5.01µM*
CCCCn1nc(C(=O)N2CCC(n3c(=O)[nH]c4ccccc43)CC2)c2ccccc2c1=O | . | . | -41.8% | . | . | .
O=c1c2ccsc2ncn1Cc1coc(-c2cccc(Cl)c2)n1 | . | . | 3.5% | . | . | .
O=C(CCN1CCOCC1)N1c2ccccc2Sc2ccc(Cl)cc21 | ? | ? | -7.4% | 5.2% | 10.8% | 7.0%
COc1cc(OC)cc(C(=O)Nc2ccccc2N2CCOCC2)c1 | ? | ? | 0.0% | -5.4% | -10.3% | 0.9%
CCN1CCN(c2ccc(S(=O)(=O)N3CCOCC3)cc2NC(=O)/C=C/c2ccc([N+](=O)[O-])cc2)CC1 | 2.91µM* | ? | ? | . | 12.0% | .
CCc1ccc(NC(=O)C2CCN(C(=O)N3CCOc4ccccc43)CC2)cc1 | ? | 25.9µM* | -10.9%[57.4 µM] | 0.4% | -14.8% | 36.9%
Cc1ccc2nc(C)c(C(=O)N3CCN(c4ccc(F)cc4)CC3)cc2c1 | . | . | -54.8% | . | . | .
OC1CCCN(Cc2ccc3ccc4cccc5ccc2c3c45)C1 (centres undefined) | 20.6µM* | ? | ? | -5.5% | -22.6% | -31.5%
Cc1cccc(NC(=S)NC2CCCC2)c1C | 0.2% | 0.7% | ? | 7.08µM* | -3.8% | 7.08µM*
CCOc1ccc(NC(=O)CSc2nccn2Cc2ccccc2OC)cc1 | . | . | -8.7% | . | . | .
CNC(=O)COC(=O)c1cc(-c2cccs2)nc2ccccc12 | . | . | -48.0% | . | . | .
CC(C)CCN1CCC(N2CCN(S(=O)(=O)Cc3ccc(F)cc3Cl)CC2)C1=O (centres undefined) | . | . | -3.4% | . | . | .
COc1cccc(-c2c(NC(=O)c3ccc(C)cc3)oc3ccccc3c2=O)c1 | . | . | -15.7% | . | . | .
CC1=NNC(=O)/C1=C\c1cn(-c2ccccc2)nc1-c1ccc(F)cc1 | 1.46µM* | 3.66µM* | . | 5.01µM* | ? | 4.47µM*
COc1cccc(/C=C/c2nc(C#N)c(NCc3ccc4c(c3)OCO4)o2)c1 | . | . | -2.7% | . | . | .
CC(=O)Nc1ccc(S(=O)(=O)N2CCN=C2SCc2ccc([N+](=O)[O-])cc2)cc1 | 7.31µM* | 11.6µM* | i | ? | ? | ?
CCCC(C)C(=O)Nc1nc(C)c(-c2csc(Nc3ccccc3OC)n2)s1 (centres undefined) | 23.1µM* | 16.4µM* | 44.7µM* | ? | ? | -1.3%
O=[N+]([O-])c1ccc(Cl)c(CN2CCN(c3ncc(Cc4ccccc4)cn3)CC2)c1 | 16.4µM* | 23.1µM* | -19.5% | . | . | .
COC(=O)CC/C(=N/Nc1ccc(Cl)c(Cl)c1)C(=O)OC | 7.6% | -3.6% | 15.8µM* | -5.1% | -8.0% | 23.9%
Cc1cc(C(=O)O[C@H]2[C@H](Cc3ccccc3)NS(=O)(=O)[C@H]3C[C@@H]4C=C[C@]23O4)ccc1[N+](=O)[O-] | ? | ? | -1.3% | . | -0.8% | .
CC#CCN1c2ccccc2[C@]23C[C@@H](C(=O)OC)N(C(=O)c4ccc(Br)cc4)C2=NC(C(=O)OC)=C(C(=O)OC)[C@H]13 | 18.4µM* | 20.6µM* | . | . | . | .
Cn1cc(CC(=O)N2CCCc3ncc(C(=O)NCCN4CCCC4)cc32)c2ccccc21 | . | . | 47.0% | . | . | .
COCc1noc(CC2CCOC3(CCN(C(=O)c4c[nH]c5ccccc45)CC3)C2)n1 (centres undefined) | . | . | 5.9% | . | . | .
O=C1C(=O)N(C/C=C/c2ccccc2)c2ccccc21 | 0.581µM* | 0.92µM* | ? | 7.1% | ? | 5.6%
